Sm TGR inh – S. mansoni TGR enzyme inhibition. actives 3% (n = 360,000). Q962Y6. Potency, µM (titrated, usually from 114 µM), for the others: top-dose activity change, negative = inhibition, hits mostly inhibitors. purified TGR, DTNB reduction, TNB absorbance 405 nm; note: % is set by controls: 0 for no effect and ±100 for the full control effect; nearly all actives have a fitted effect of over 60% in size
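First, TGR (20 nM dispensed) and NADPH were mixed with compound. Second, a 15 min room-temperature incubation followed. Third, further NADPH and then DTNB were added to start the reaction. Finally, TNB absorbance was monitored kinetically.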
AmpC no deterg – blocks E. coli AmpC beta-lactamase in detergent-free assay; P00811; AmpC nitrocefin hydrolysis, absorbance 480 nm, 0.0001% Triton; Potency, µM (series often up to 57.1 µM), for the others: top-dose activity change, negative = inhibition, hits mostly inhibitors; actives 0.52% (n = 330,000); AID 485341;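 note: plate controls were no compound for no effect and no enzyme for full effect; nearly all actives have a fitted effect of over 20% in size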
Target sequence (P00811 whole entry, looked up): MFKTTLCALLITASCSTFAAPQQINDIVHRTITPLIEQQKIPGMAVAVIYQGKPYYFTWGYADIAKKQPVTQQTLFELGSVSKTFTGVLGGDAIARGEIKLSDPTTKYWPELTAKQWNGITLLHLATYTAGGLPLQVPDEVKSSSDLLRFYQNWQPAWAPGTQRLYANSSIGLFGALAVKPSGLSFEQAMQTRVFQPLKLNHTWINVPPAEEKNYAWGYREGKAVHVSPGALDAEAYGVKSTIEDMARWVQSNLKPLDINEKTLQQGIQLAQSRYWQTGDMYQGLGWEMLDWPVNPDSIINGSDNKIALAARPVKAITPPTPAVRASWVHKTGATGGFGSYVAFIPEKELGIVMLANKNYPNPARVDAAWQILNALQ
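AmpC (5.3 nM in the dispensed reagent) in 20 mM phosphate pH 7.0 with 0.01% (detergent screen) or 0.0001% Triton X-100 was preincubated with compounds for 15 min at room temperature. Nitrocefin was then added from an 800 uM solution, and hydrolysis was followed at 480 nm.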
SARS PLP yeast – inhibitors of SARS-CoV papain-like protease in yeast; Potency, µM (top dose mostly 32.9 µM), without a hit: at the highest dose activity, positive = growth rescue, hits mostly activators; AID 485353; S. cerevisiae expressing SARS-CoV PLpro, growth rescue; actives 0.19% (n = 330,000); calls by dose curve; note: 0% is about no effect; nearly all actives have a fitted effect of over 55% in size
Pf growth 96h – P. falciparum growth inhibition at 96 hour, primary screen for plastid delayed-death inhibitors; Potency, µM (top dose mostly 28.7 µM), for inactives: top-dose activity change, negative = inhibition, most hits filed as inhibitors; actives 6.9% (n = 320,000); AID 504834; P. falciparum luciferase reporter growth, 96 h; note: % is set by controls: 0 for no effect and ±100 for the full control effect
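Compounds incubated with erythrocytes infected by luciferase-expressing P. falciparum (2% hematocrit, 0.05% parasitemia final) for 96 hours, 37 C in 5% CO2. Growth inhibition scored as decreased luciferase luminescence.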
Pf growth 48h – P. falciparum growth inhibition at 48 hours (one generation) | Potency, µM (top dose mostly 28.7 µM), for inactives: top-dose activity change, negative = inhibition, usual class: inhibitors | P. falciparum luciferase growth in erythrocytes, 48 h | actives 5.9% (n = 310,000); note: % is set by controls: 0 for no effect and ±100 for the full control effect
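First compound was added to culture medium, then infected red cells at 0.1% parasitemia and 2% hematocrit (final). After incubation at 37 C under 5% CO2, luciferase detection reagent was dispensed and light output recorded.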
AmpC detergent – blocks E. coli AmpC beta-lactamase in detergent assay. P00811. AmpC hydrolysis of nitrocefin, absorbance 480 nm, 0.01% Triton. Potency, µM (titrated, usually from 114 µM), without a hit: at the highest dose activity change, negative = inhibition, usual class: inhibitors. actives 0.041% (n = 370,000). AID 485294;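 note: 0% = no-compound wells and -100% = no-enzyme wells; nearly all actives have a fitted effect of over 25% in size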
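20 mM phosphate pH 7.0 + 0.01% (detergent screen) or 0.0001% Triton X-100; 5.3 nM AmpC reagent; cpd preinc 15 min RT; nitrocefin (800 uM stock) to start; A480 q20 s × 4 min; Activity was normalised to no-enzyme and no-compound control wells.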
* marks the source's active call; other numbers are inactive results; ? = inconclusive; / = not tested or not shown; [ ] = remark or other dose. This is a sample that favours compounds with a hit; in the whole collection about 12% have one here. Unless noted, calls come from the whole dose curve; as a rule, active = well fitted curve in the direction sought with a large enough effect; inconclusive = small, poorly fitted or top-dose-only effect, or another doubt; inactive = no such curve, though single readings can be large; an effect the other way counts as inactive or inconclusive. Potency is the fitted concentration of half-maximal effect.

SMILES	Sm TGR inh	AmpC no deterg	SARS PLP yeast	Pf growth 96h	Pf growth 48h	AmpC detergent
N#CC(C#N)=C1C(=O)N(CCN2CCCCC2)c2ccccc21	-14.7%	53.2%	1.1%	0.3%	-2.5%	-6.2%
CC(=O)c1ccc(N2CCN(CC(O)COC(c3ccccc3)c3ccccc3)CC2)cc1 (stereo unspecified)	-0.6%	62.9%	3.6%	-7.0%	?	?
COC(=O)c1n[nH]c2ccccc12	-11.7%	-9.5%	1.5%	/	7.9%	-24.3%
O=S(=O)(c1ccc(F)cc1)N1CCN(c2ncccn2)CC1	8.2%	-10.7%	0.3%	4.4%	2.08µM*	-0.9%
Brc1ccc2ncnc(NCc3ccco3)c2c1	?	-29.0%	-8.0%	/	8.6%	-4.5%
CSC1=NCCN1C(=O)c1ccc2c(c1)OCO2	3.0%	-2.6%	?	?	?	4.6%
Cc1cccc(NC(=O)c2cc(-c3ccco3)nc3ccccc23)n1	20µM*	-34.1%	1.3%	20.1%	-15.9%	?
O=C(O)c1ccccc1C(=O)N1CCN(C(=O)c2ccccc2Cl)CC1	89.1µM*	-18.5%	2.0%	?	-10.7%	0.7%
CCOC(=O)C1CCN(CC(=O)c2c(C)[nH]c3cc(C)ccc23)CC1	30.9%	11.4%	-5.1%	89.0%	-29.9%	-2.3%
CCCCCOC(=O)Cc1c(O)c2ccccc2n(C)c1=O	3.98µM*	-4.3%	-17.6%	-5.6%	21.7%	-16.6%
COc1cc(O)c(CC=C(C)C)c(O)c1C(=O)CCc1ccc(O)cc1	-16.4%	-43.6%	-10.9%	-10.7%	9.28µM*	17.2%
Cc1ccc(O)c(-c2cc(-c3cccc(F)c3)n[nH]2)c1	19.3%	-38.9%	-29.9%	/	8.28µM*	-10.8%
CCCS(=O)(=O)c1nc(S(=O)(=O)c2ccc(C)cc2)c(N2CCCC(C)C2)s1 (stereo unspecified)	3.0%	3.7%	-2.9%	?	?	-5.1%
CC(C)C(=O)Nc1ccc(C(=O)N/N=C/c2cc(Br)cc(Br)c2O)cc1	-6.7%	-17.9%	1.6%	?	?	-6.6%
CC1=[N+](C)c2ccc3ccccc3c2C1(C)C	-20.0%	-8.2%	-10.6%	11.7µM*	?	-10.3%
COc1ccccc1CCNC(=O)Cn1ccc2cc(S(=O)(=O)N3CCCCC3)ccc21	0.4%	/	/	/	/	-0.4%
CCOc1ccc(C(C)=O)cc1COc1ccc(C)nc1[N+](=O)[O-]	10µM*	-7.6%	-2.1%	-14.8%	-5.9%	-3.9%
COc1ccccc1N1CCN(c2ccc(=O)n(CC(=O)NCc3ccc(F)cc3)n2)CC1	-9.2%	/	/	/	/	-12.0%
O=C(N/N=C/c1ccccc1[N+](=O)[O-])c1ccncc1	10.9%	-16.5%	-1.6%	0.165µM*	75.4%	-0.6%
Cc1ccc2[nH]c(-c3ccccc3)c(CN(C)C)c(=O)c2c1	9.3%	-6.3%	7.3%	?	?	6.7%
CN(C)C1(CNC(=O)COc2ccc(C(C)(C)C)cc2)CCCCC1	-0.4%	/	/	/	/	18.2%
Cc1ccc(CNC(=O)CSc2ccc(-c3ccco3)nn2)cc1	?	-22.5%	-1.9%	11.9%	13.6%	-9.2%
COc1cc(OC)c(NC(=O)Cn2c(=O)c(C(F)(F)F)nc3ccccc32)cc1Cl	1.8%	/	/	/	/	0.5%
Cc1ccccc1C(=O)OC1OC(=O)C(Cl)=C1Nc1ccc(C(=O)O)cc1 (stereo unspecified)	-18.1%	1.12µM*	-0.7%	-3.0%	?	1.26µM*
